Compound activity (PubChem)
FLuc modulator – counter-screen for miR-21 project: firefly luciferase inhibitors or activators. purified FLuc, Km substrates, luminescence inhibition. AID 588342. Potency, µM (doses to about 57.5 µM), for the others: top-dose activity change, negative = inhibition, usual class: inhibitors. hit rate 6.9% among 360,000;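 also: plate controls were vehicle for no effect and reference inhibitor for full effect; nearly all actives have a fitted effect of over 55% in size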
Target sequence (P08659 whole entry, looked up): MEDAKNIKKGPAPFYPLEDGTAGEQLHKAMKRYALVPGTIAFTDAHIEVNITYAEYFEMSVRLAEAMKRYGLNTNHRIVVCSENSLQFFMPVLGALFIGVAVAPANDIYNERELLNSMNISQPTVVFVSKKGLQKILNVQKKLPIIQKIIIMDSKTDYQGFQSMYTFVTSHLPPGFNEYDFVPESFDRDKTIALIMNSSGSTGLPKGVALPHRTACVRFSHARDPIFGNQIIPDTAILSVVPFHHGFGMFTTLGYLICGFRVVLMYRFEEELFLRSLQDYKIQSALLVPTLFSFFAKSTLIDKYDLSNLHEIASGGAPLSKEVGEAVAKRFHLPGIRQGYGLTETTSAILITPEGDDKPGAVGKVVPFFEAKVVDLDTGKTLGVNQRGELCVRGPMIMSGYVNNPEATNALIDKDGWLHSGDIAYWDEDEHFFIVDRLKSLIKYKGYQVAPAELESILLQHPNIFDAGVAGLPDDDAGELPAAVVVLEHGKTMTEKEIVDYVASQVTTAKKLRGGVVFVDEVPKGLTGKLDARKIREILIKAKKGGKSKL
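Purified P. pyralis luciferase, 10 nM final, with Km-level 10 uM D-luciferin and 10 uM ATP in 50 mM Tris acetate pH 7.5, 10 mM Mg acetate, 0.01% Tween-20, 0.05% BSA; 6-point qHTS titration about 60 µM downward; luminescence read.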
SMN2 splice up – increases expression of the SMN2 splice variant; HEK293 SMN2-luciferase splicing reporter, luminescence, 30-36 h; Potency, µM (titrated, usually from 46.1 µM), without a hit: at the highest dose activity change, positive = activation, actives largely listed as activators; hit rate 2.8% among 210,000; also: % of control where 0% means no effect; nearly all actives have a fitted effect of over 55% in size
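HEK293 cells carry an SMN2 minigene-luciferase reporter in which exon 7 inclusion puts luciferase in frame. Cells were seeded at 2000 cells/well, attached for 10-12 hours, then exposed to compounds for 30-36 hours at 37C before ONE-Glo luminescence.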
ELG1 DNA repair – inhibitors of ELG1-dependent DNA repair in HEK293T cells; HEK293T ELG1-luciferase reporter, luminescence, 16 h; DNA damage induced by 5-fluorouridine; Potency, µM (top dose mostly 46.1 µM), for the others: at the top dose activity change, negative = inhibition, usual class: inhibitors; hit rate 2.3% among 330,000; also: % is scaled to controls: 0 for no effect and ±100 for the full control effect; nearly all actives have a fitted effect of over 55% in size
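Cells (2,000 per well) received 5-fluorouridine plus test compound or DMSO and were incubated 16 hr at 37 °C, 5% CO2. Luciferase activity was read by luminescence 30 min after ONE-Glo addition; signal suppression marked inhibition of damage-induced ELG1 function.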
Rab9 promoter act – activators of Rab9 promoter; Huh7 Rab9 promoter-luciferase reporter, luminescence, 24 h; Potency, µM (series often up to 9.22 µM), inactives show at the top dose activation, negative = inhibition, usual class: activators; hit rate 2.8% among 320,000; AID 485297; also: % of control where 0% means no effect; nearly all actives have a fitted effect of over 60% in size
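Luminescence from Amplite-detected luciferase (10 minutes, ambient) reports Rab9 promoter activation. Before that, stable Rab9-luciferase Huh7 cells (1500/well, reduced-serum OP-MEM I plus 10% FBS) were exposed to compound for 24 hours at 37C.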
NPC1 promoter act – activates the NPC1 promoter. Huh7 NPC1 promoter luciferase reporter, 24 h. Potency, µM (highest dose often 9.22 µM), without a hit: at the highest dose activation, most hits filed as activators. hit rate 2.4% among 320,000. AID 485313; also: % of control where 0% means no effect; nearly all actives have a fitted effect of over 60% in size
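In 1536-well qHTS, Huh7 cells harboring an NPC1 promoter–luciferase construct received compound for 24 h; activation was quantified by luminescence following luciferase reagent addition.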
ELG1 genotoxic – induces genotoxicity in HEK293T cells with luciferase-tagged ELG1; HEK293T ELG1-luciferase reporter, luminescence, 16 h; Potency, µM (series often up to 46 µM), for the others: top-dose activity change, positive = activation, hits mostly activators; hit rate 1.3% among 330,000; also: % of control where 0% means no effect; nearly all actives have a fitted effect of over 60% in size
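Quantitative HTS format in 1536-well plates. HEK293T ELG1-luciferase reporter cells receive test compound and are incubated 16 hr at 37 °C, 5% CO2; ONE-Glo added, 30 min room temperature, then luminescence read.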
* = called active by the depositor; [ ] = another dose, or the depositor's remark. The list is not random: actives were taken first. Their share in the collection is about 9.3%. Calls follow the shape of the dose curve; as a rule, active = well fitted curve in the direction sought with a large enough effect; inconclusive = small, poorly fitted or top-dose-only effect, or another doubt; inactive = no such curve, though single readings can be large; an effect the other way counts as inactive or inconclusive. Potency is read from the fitted curve at half-maximal effect.

Oc1cccc(NC(=S)N=Nc2c(O)[nH]c3ccccc23)c1 was read as FLuc modulator 19µM*, ELG1 DNA repair inconclusive, Rab9 promoter act 22.4%, NPC1 promoter act 16.0% and ELG1 genotoxic inconclusive.
For CN(C)Cc1cc(C(C)(C)C)ccc1-c1ccc(C(C)(C)C)cc1CN(C)C the results were SMN2 splice up -3.6%[9.22 µM].
Screening COc1ccc(S(=O)(=O)N/N=C(/C)c2ccncc2)cc1OC returned FLuc modulator 5.9%, ELG1 DNA repair -0.3%, Rab9 promoter act 3.5%, NPC1 promoter act 1.7% and ELG1 genotoxic -2.6%.
For Cc1csc(NC(=O)c2ccccc2O)n1 the results were FLuc modulator 12µM*, SMN2 splice up 2.3%, ELG1 DNA repair inconclusive, Rab9 promoter act inconclusive, NPC1 promoter act inconclusive and ELG1 genotoxic inconclusive.
Cc1ccc(SCC(=O)Nc2cc([N+](=O)[O-])ccc2O)cc1 was read as FLuc modulator 16.9µM*, ELG1 DNA repair inconclusive, Rab9 promoter act 7.2%, NPC1 promoter act 3.5% and ELG1 genotoxic -5.6%.
Screening CC1CC(C)CN(C(=O)CNC(=O)c2sc3ccccc3c2Cl)C1 (stereo unspecified) returned FLuc modulator inconclusive, ELG1 DNA repair -4.7%, Rab9 promoter act 13.4%, NPC1 promoter act 4.8% and ELG1 genotoxic -1.0%.
Screening CNC(=O)COC(=O)/C=C/c1cn(-c2ccccc2)nc1-c1ccc(C)o1 returned FLuc modulator 15.1µM*, ELG1 DNA repair 10.0%, Rab9 promoter act -1.5%, NPC1 promoter act -1.5% and ELG1 genotoxic 0.1%.
For COc1cc(/C=C2\SC(c3ccc(C)cc3)=NC2=O)ccc1O the results were FLuc modulator 2.69µM*, SMN2 splice up 20.3%, ELG1 DNA repair 10.5%, Rab9 promoter act -10.0%, NPC1 promoter act -2.2% and ELG1 genotoxic inconclusive.
Screening COc1cc(/C=C2\SC(c3ccc(C)cc3)=NC2=O)cc(OC)c1OC returned FLuc modulator 2.4%, SMN2 splice up 24.1%, ELG1 DNA repair 12.1%, Rab9 promoter act -5.8%, NPC1 promoter act -1.6% and ELG1 genotoxic 0.2%.
O=C(CCCC(=O)Nc1cccc(Br)c1)N/N=C/c1cc([N+](=O)[O-])ccc1O was read as FLuc modulator -8.3%, ELG1 DNA repair 14.6µM*, Rab9 promoter act -2.2%, NPC1 promoter act -7.0% and ELG1 genotoxic 12.2%.
`O=C(NCC1CCCO1)c1sc2cc(Cl)ccc2c1Cl` (stereo unspecified) gave FLuc modulator 10.7µM*, SMN2 splice up 12.6µM*, ELG1 DNA repair inconclusive, Rab9 promoter act 2µM*, NPC1 promoter act 3.16µM* and ELG1 genotoxic inconclusive.
Cn1c(SCc2cccc(F)c2)nnc1-c1cnccn1 was read as FLuc modulator -18.8%, ELG1 DNA repair inconclusive, Rab9 promoter act inconclusive, NPC1 promoter act inconclusive and ELG1 genotoxic inconclusive.
`O=C(NNC(=S)Nc1cccc(Cl)c1)c1ccccc1` gave FLuc modulator inconclusive, ELG1 DNA repair inconclusive, Rab9 promoter act 23.1%, NPC1 promoter act inconclusive and ELG1 genotoxic 6.5%.
For CC(C)(C)C1CCc2sc(-c3nnc(CCl)o3)cc2C1 (stereo unspecified) the results were FLuc modulator 23.9µM*, SMN2 splice up -24.3%, ELG1 DNA repair inconclusive, Rab9 promoter act -0.8%, NPC1 promoter act -2.1% and ELG1 genotoxic 5.0%.
`CN1CCN(CN2C(=O)C3C4C=CC(C3C2=O)C2C3C(=O)N(CN5CCN(C)CC5)C(=O)C3C42)CC1` (stereo unspecified) gave SMN2 splice up -7.0%[9.22 µM].
For Cc1cc(C)cc(OCC(=O)Nc2cnn(CCCC(=O)O)c2)c1 the results were FLuc modulator 0.0%, ELG1 DNA repair 5.2%, Rab9 promoter act -0.3%, NPC1 promoter act -1.5% and ELG1 genotoxic 1.7%.
COc1ccc(NC(=O)c2cc(-c3ccccc3)on2)cc1 was read as FLuc modulator inconclusive, ELG1 DNA repair inconclusive, Rab9 promoter act 1.9%, NPC1 promoter act 1.4% and ELG1 genotoxic 11.5%.
`COc1cc2ccccc2cc1C(=O)Nc1ccc(O)cc1` gave FLuc modulator 1.07µM*, ELG1 DNA repair inconclusive, Rab9 promoter act 2µM*, NPC1 promoter act 1.41µM* and ELG1 genotoxic 10.3µM*.
`CCc1ccc(C(N)=S)cc1` gave FLuc modulator -11.0%, SMN2 splice up 12.7%, ELG1 DNA repair 9.5%, Rab9 promoter act -7.6%, NPC1 promoter act -1.2% and ELG1 genotoxic 4.5%.
For CCc1nnc2n1N=C(c1ccc(Cl)cc1)CS2 the results were FLuc modulator 0.4%, ELG1 DNA repair inconclusive, Rab9 promoter act -4.9%, NPC1 promoter act -4.9% and ELG1 genotoxic 4.2%.
CCCn1c(=O)c2c(nc3n2CCCN3Cc2ccccc2)n(C)c1=O was read as FLuc modulator 0.2%, ELG1 DNA repair -5.4%, Rab9 promoter act -3.3%, NPC1 promoter act 1.5% and ELG1 genotoxic -5.7%.
Screening CCCc1cc2c(=O)c(-c3ccc4c(c3)OCCO4)coc2cc1OS(C)(=O)=O returned FLuc modulator 5.36µM*, SMN2 splice up inconclusive, ELG1 DNA repair inconclusive, Rab9 promoter act 3.16µM*, NPC1 promoter act inconclusive and ELG1 genotoxic 0.2%.
COc1ccccc1N1CCN(S(=O)(=O)CCNC(=O)COc2ccccc2F)CC1 was read as FLuc modulator -0.7%.
For COc1ccc(C(=O)SC2=NCCS2)cc1OC the results were FLuc modulator 1.0%, ELG1 DNA repair 11.1%, Rab9 promoter act 2.3%, NPC1 promoter act 0.0% and ELG1 genotoxic -1.4%.
`COc1ccc(Cl)cc1Nc1nc(-c2cccnc2)cs1` gave FLuc modulator inconclusive, ELG1 DNA repair inconclusive, Rab9 promoter act -3.1%, NPC1 promoter act 0.5% and ELG1 genotoxic -0.1%.
For CCC(C)NC(=O)C1CCN(S(=O)(=O)c2ccc3c(ccn3CC)c2)CC1 (stereo unspecified) the results were FLuc modulator 4.8%.
CC(C)c1ccc(S(=O)(=O)/N=C2/C=C(Sc3ncn[nH]3)C(=O)c3ccccc32)cc1 was read as FLuc modulator inconclusive, SMN2 splice up -81.8%, ELG1 DNA repair 6.51µM*, Rab9 promoter act -16.7%, NPC1 promoter act -2.0% and ELG1 genotoxic -3.7%.
CCc1ccc(/C=N/NC(=O)c2c[nH]c3ccccc23)s1 was read as FLuc modulator 6.01µM*, SMN2 splice up 6.31µM*, ELG1 DNA repair inconclusive, Rab9 promoter act 1.26µM*, NPC1 promoter act 2µM* and ELG1 genotoxic inconclusive.
